Several values for one entry are separate records, joined by “and”; a condition that tells them apart may be missing. Identical values can stand only once. Compounds without any hit were thinned out: in the full panel of roughly 79,000, 15% have a hit. Unmarked numbers belong to inactive results. No stated cut-off is given here; in the data, active means growth inhibition above about 70%; inactive means the rest.

The assay can be described thus: NCI Yeast Anticancer Drug Screen. Data for the bub3 strain (AID 167). The settings on record: S. cerevisiae bub3 mutant strain, stronger effect = higher value; at 50.0 µM unless noted. In outline:
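Whole-cell yeast assay. The mutant strain was incubated with compounds, and growth inhibition was determined by comparison with vehicle-treated cells.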
As to `CCCCCCCCN(CCCCCCCC)CC(O)c1cc(Cl)c(Cl)c(Cl)c1` (centres undefined), the growth inhibition was 18.6%.
`NC(=O)C1CC1`: the growth inhibition is 9.25%.
In the case of `O=C1OC(/C=C/c2ccccc2)=NC/1=C\c1ccc2c(c1)OCO2`, the growth inhibition was -1.85%.
Consider `CCOc1ccc(C(=O)C[N+]2(CCc3ccccc3)CCOCC2)cc1`, for which the growth inhibition is -0.7%.
Under `c1ccc2c(c1)OC1OC2Oc2ccccc21` stands -57.5% and 8.1%; under `CC(C)=C(Nc1ccccc1)NC(C)C`, -40.6%; under `O=C1c2ccccc2NC(O)c2cccn21` (centres undefined), 11.4%.
In the case of `O=c1[nH]c2[nH]c(=S)[nH]c(=O)c2[nH]1`, the growth inhibition was -3.4%.
With `Cc1ccc(NC(=O)C2CCCCC2)cc1`, the growth inhibition is -6.25%.
As for `N#CC1(OC2CCCCO2)Cc2ccccc2C1` (centres undefined), the growth inhibition is -5.45%.
`CCCC1([N+](=O)[O-])c2ccccc2-c2ccc([N+](=O)[O-])cc21` (centres undefined): the growth inhibition was 46.1%.
On to `CC(=O)Nc1ccc2nc(SC(C)C)sc2c1`, for which the growth inhibition was 13.1%.
Turning to `Nc1c(Br)cc(Br)cc1C(=O)O`, the growth inhibition was -6.95%.
For `Cc1ccc(N2C(=O)CC(NC3CCCCC3)C2=O)cc1` (centres undefined), the growth inhibition was -5.6%.
Consider `CCCCN(CCCC)CC(=O)NC(=O)c1ccccc1`, for which the growth inhibition was 10.8%.
The figure for `Cc1ccc(C)c(NC(=O)Nc2ccccc2)c1` is 0.35%; for `N#Cc1ccccc1NC(=O)C(=O)c1c(O)c2ccccc2oc1=O` it is -12.2%; for `CCOC(=O)/C=C/CCC(C)(C)COC(C)=O` it is 0.05%.
Take `Nn1c(-c2cccc(Cl)c2)nc2ccccc2c1=O`: the growth inhibition was 17.9%.
The figure for `COc1ccc(OC(C)C(=O)O)c2c(=O)ccccc12` (centres undefined) is 5.7%; for `COc1ccc(-c2nc(Sc3c([N+](=O)[O-])ncn3C)n[nH]2)cc1` it is 12.5%; for `N#CCN1CCc2ccccc2C1` it is -11.7%.
For `O=C1c2sc(-c3ccc(Cl)cc3)cc2-n2cccc21`, the growth inhibition is -9.2%.
On to `C=CCSC[C@H](NC(=O)COc1ccccc1)C(=O)NC(C(=O)OCc1ccc([N+](=O)[O-])cc1)=C(C)C`, for which the growth inhibition is 39.4%.
Consider `O=C1CCCNC(=O)N1`, for which the growth inhibition is 1.95%.
With `CC12C(=O)C(C(c3ccccc3)=C1c1ccccc1)C1C(=O)OC(=O)C12` (centres undefined), the growth inhibition was -11.9%.
Turning to `CCCCCCCCCCCCCCCCCC(=O)N/N=C\c1c(O)ccc2ccccc12`, the growth inhibition is -10.1%.
The figure for `O=C(Cc1ccccc1)c1ccccc1C(=O)NCc1ccncc1` is 9%; for `CCCCC1(N=[N+]=[N-])C(=O)C2C=CC=C3c4ccccc4N(C1=O)C32` (centres undefined) it is 34.7%.
In the case of `NC(=S)N/N=C\c1cccc(O)c1O`, the growth inhibition is 13.4%.
Under `O=C(Cc1ccccc1)C(c1ccccc1)C(c1ccccc1)c1ccccc1` (centres undefined) stands -2.25%; under `CN(C)CCC(C#N)c1ccccc1` (centres undefined), -3.8%; under `CC(C)c1cc(C(C)C)c(S(=O)(=O)N/N=C2\C=CCC(C)(C)C2)c(C(C)C)c1`, -4.7%.
With `N.N.N.N.O=C([O-])O.O=C([O-])[O-].[Co+3]`, the growth inhibition was 24.2%.
Regarding `CN(N=O)C(=O)NCCn1cnc2c(=O)[nH]cnc21`, the growth inhibition is 1.2%.
The figure for `O=c1[nH]c(=O)n(C2CC(O)C(CO)O2)cc1C#Cc1c(F)c(F)c(F)c(F)c1F` (centres undefined) is -13.8%; for `CC(C)(C)c1cc2c(O)c3cccc4c(=O)c5cccc6c5-c(c34)c2c(c1)c6=O` it is 4.8%; for `O=C1c2cc([N+](=O)[O-])ccc2-c2ccc3c4ccc5c6c(ccc(c7ccc1c2c73)c64)C(=O)c1cc([N+](=O)[O-])ccc1-5` it is -35.2%.
Under `Cc1ccccc1C(=O)NC(O)(C(F)(F)F)C(F)(F)F` stands 16.9%.
